# Assay results: PubChem BioAssay (Tox21)
# Where “and” joins values, the source holds several entries; their conditions need not be identical. Equal values may be shown once. Records with an inconclusive call do not appear. Where a call stands in place of a potency, no number is given. Values without a mark were called inactive. Calls of active or inactive are those of the source. Unless noted, calls come from the whole dose curve; as a rule, active = well fitted curve in the direction sought with a large enough effect in the repeat runs; inconclusive = weak or mixed curves; inactive = no such curve, though single readings can be large; an effect the other way counts as inactive or inconclusive.
# Columns and labels:
# [1] = qHTS assay to identify small molecule antagonists of the glucocorticoid receptor (GR) signaling pathway - cell viability counter screen (AID 720693); note: nearly all actives have a fitted effect of over 55% in size
# [2] = qHTS assay for identifying genotoxic compounds that show differential cytotoxicity against isogenic chicken DT40 cell lines with known DNA damage response pathways - wild type cell line (AID 743012); note: nearly all actives have a fitted effect of over 60% in size; note: potency is the fitted concentration of half-maximal effect
# Outline: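 Cytotoxicity in repair-proficient parental chicken DT40 cells serves as the comparator for Rad54/Ku70- and Rev3-deficient lines. Cells were exposed to compounds for 40 h at 37 C/5% CO2, and ATP-based luminescence (CellTiter-Glo) measured viability.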
# [3] = qHTS assay for identifying genotoxic compounds that show differential cytotoxicity against isogenic chicken DT40 cell lines with known DNA damage response pathways - Rev3 mutant cell line (AID 743014); note: nearly all actives have a fitted effect of over 55% in size; note: potency is the fitted concentration of half-maximal effect
# [4] = qHTS assay for identifying genotoxic compounds that show differential cytotoxicity against isogenic chicken DT40 cell lines with known DNA damage response pathways - Rad54/Ku70 mutant cell line (AID 743015); note: nearly all actives have a fitted effect of over 60% in size; note: potency is the fitted concentration of half-maximal effect
# [5] = qHTS assay to identify small molecule antagonists of the androgen receptor (AR) signaling pathway - cell viability counter screen (AID 743033; note: nearly all actives have a fitted effect of over 45% in size)
# [6] = qHTS assay to identify small molecule antagonists of the androgen receptor (AR) signaling pathway using the MDA cell line - cell viability counter screen (AID 743041; note: nearly all actives have a fitted effect of over 45% in size)
# Outline: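 Cytotoxicity counter screen: MDA-kb2 AR-luc cells, compound + R1881, 16 h, 37C, 0% CO2; CellTiter-Fluor added at 15.5 h, fluorescence read after 30 min.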
# [7] = qHTS assay to identify small molecule antagonists of the thyroid receptor (TR) signaling pathway - cell viability counter screen (AID 743064); note: nearly all actives have a fitted effect of over 50% in size; note: potency is the fitted concentration of half-maximal effect
# Outline: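 GH3.TRE-Luc rat pituitary cells carrying a TRE-luciferase reporter were treated with compound plus 1 nM T3 (final) for 23.5 h at 37 °C. Viability was then read in the same wells by CellTiter-Fluor fluorescence after a further 30 min.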
# [8] = qHTS assay to identify small molecule antagonists of the thyroid receptor (TR) signaling pathway (AID 743065); note: nearly all actives have a fitted effect of over 55% in size; note: potency is the fitted concentration of half-maximal effect
# Outline: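 GH3.TRE-Luc rat pituitary cells (two TREs driving luciferase) were dosed with compound, then stimulated with 1 nM T3 (final) for 23.5 h at 37 C. ONE-Glo luminescence was the read-out, with CellTiter-Fluor fluorescence as the cytotoxicity counter-screen.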
# [9] = test system: thyroid hormone receptor (rat, GH3 cells); test: qHTS assay to identify small molecule agonists of the thyroid receptor (TR) signaling pathway (AID 743066; calls by dose curve)
# [10] = qHTS assay to identify small molecule antagonists of the estrogen receptor alpha (ER-alpha) signaling pathway - cell viability counter screen (AID 743074; calls by dose curve;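 note: HEK293 cells carrying ER-alpha-UAS-bla reporter stimulated with 17beta-estradiol; nearly all actives have a fitted effect of over 45% in size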)
# [11] = biological target: Estrogen receptor (Homo sapiens) (UniProt P03372); test: qHTS assay to identify small molecule agonists of the estrogen receptor alpha (ER-alpha) signaling pathway (AID 743075; calls by dose curve;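 note: HEK293 GripTite cells with ER-alpha and UAS-driven beta-lactamase reporter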)
# Estrogen receptor (Homo sapiens), sequence (P03372 whole entry, looked up): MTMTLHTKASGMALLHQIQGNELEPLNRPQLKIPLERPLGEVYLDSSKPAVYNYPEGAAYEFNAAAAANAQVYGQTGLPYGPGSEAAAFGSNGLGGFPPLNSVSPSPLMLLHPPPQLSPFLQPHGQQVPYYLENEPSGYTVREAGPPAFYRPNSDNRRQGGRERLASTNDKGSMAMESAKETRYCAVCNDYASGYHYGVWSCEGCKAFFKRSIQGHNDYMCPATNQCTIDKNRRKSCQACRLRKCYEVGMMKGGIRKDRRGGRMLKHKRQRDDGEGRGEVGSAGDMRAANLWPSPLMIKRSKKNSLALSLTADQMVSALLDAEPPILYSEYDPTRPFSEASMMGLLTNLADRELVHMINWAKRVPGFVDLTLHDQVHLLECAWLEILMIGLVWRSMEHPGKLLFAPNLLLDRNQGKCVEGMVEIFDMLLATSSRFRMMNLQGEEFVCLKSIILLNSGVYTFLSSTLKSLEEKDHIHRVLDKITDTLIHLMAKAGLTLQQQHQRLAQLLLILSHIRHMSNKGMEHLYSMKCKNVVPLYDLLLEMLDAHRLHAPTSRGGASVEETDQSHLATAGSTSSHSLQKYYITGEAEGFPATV
# [12] = biological target: Estrogen receptor (Homo sapiens) (UniProt P03372); test: qHTS assay to identify small molecule agonists of the estrogen receptor alpha (ER-alpha) signaling pathway using the BG1 cell line (AID 743079); note: nearly all actives have a fitted effect of over 20% in size
# [13] = qHTS assay to identify small molecule antagonists of the estrogen receptor alpha (ER-alpha) signaling pathway using the BG1 cell line (AID 743080; calls by dose curve; note: series mostly up to about 70 µM; nearly all actives have a fitted effect of over 25% in size)
# Outline: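 Antagonist mode: compounds in DMSO were pinned onto BG1-Luc-4E2 cells alongside 17beta-estradiol agonist, incubated 21.5 h, and ERE-driven luciferase measured with ONE-Glo. Cytotoxicity was multiplexed using CellTiter-Fluor fluorescence.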
# [14] = qHTS assay to identify small molecule antagonists of the estrogen receptor alpha (ER-alpha) signaling pathway using the BG1 cell line - cell viability counter screen (AID 743081);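 note: compound given together with 17beta-estradiol as the ER stimulus; series mostly up to about 70 µM; nearly all actives have a fitted effect of over 45% in size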
# Aromatase (Homo sapiens) = Aromatase (Homo sapiens) (UniProt P11511); test: qHTS assay to identify aromatase inhibitors (AID 743083); note: series mostly up to about 70 µM; nearly all actives have a fitted effect of over 55% in size
# Aromatase (Homo sapiens), sequence (P11511 whole entry, looked up): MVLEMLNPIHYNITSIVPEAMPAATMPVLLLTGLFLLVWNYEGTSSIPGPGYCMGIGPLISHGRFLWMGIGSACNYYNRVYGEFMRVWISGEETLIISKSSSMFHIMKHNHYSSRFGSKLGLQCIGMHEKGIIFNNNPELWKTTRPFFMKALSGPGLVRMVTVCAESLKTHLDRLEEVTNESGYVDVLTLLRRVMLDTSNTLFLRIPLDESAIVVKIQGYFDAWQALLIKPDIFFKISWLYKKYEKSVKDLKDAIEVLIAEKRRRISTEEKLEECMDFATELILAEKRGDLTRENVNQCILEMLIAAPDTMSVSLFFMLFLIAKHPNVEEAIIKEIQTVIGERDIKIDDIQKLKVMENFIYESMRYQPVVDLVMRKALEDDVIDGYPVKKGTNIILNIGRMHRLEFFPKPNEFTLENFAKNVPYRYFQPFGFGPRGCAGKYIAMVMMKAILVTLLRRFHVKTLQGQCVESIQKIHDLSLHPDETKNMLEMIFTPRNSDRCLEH
# [15] = biological target: Estrogen receptor (Homo sapiens) (UniProt P03372); test: qHTS assay to identify small molecule antagonists of the estrogen receptor alpha (ER-alpha) signaling pathway (AID 743069; active = well fitted curve in the direction sought with a large enough effect in the signal ratio in the repeat runs, not every such curve was filed as active; the % refers to the signal ratio)
# Outline: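 Beta-lactamase FRET fluorescence is read after 2 hr at room temperature with LiveBLAzer B/G substrate. Before that, ER-alpha-bla HEK293 cells sit 4 hr after plating, then receive compound plus 17beta-estradiol and incubate 18 hr at 37C.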
Structure (SMILES),outcome [1],Potency [2],Potency [3],Potency [4],outcome [5],Potency [6],Potency [7],Potency [8],outcome [9],Potency [10],Potency [11],Potency [12],Potency [13],outcome [14],outcome (Aromatase (Homo sapiens)),Potency [15]
Nc1ccn([C@@H]2O[C@H](CO)[C@@H](O)C2O)c(=O)n1 (some centres not stated),inactive,298 nM (active) and 193 nM (active),266 nM (active) and 172 nM (active),376 nM (active) and 172 nM (active),inactive,inactive,531 nM (active) and 486 nM (active),376 nM (active) and 193 nM (active),inactive,inactive,inactive,inactive,inactive,inactive,inactive,–
NCCCC(N)(C(=O)O)C(F)F (configuration not stated),inactive,inactive,inactive,inactive,inactive,inactive,inactive,–,inactive,inactive,–,–,–,inactive,–,–
COc1c(N2CCNC(C)C2)c(F)cc2c(=O)c(C(=O)O)cn(C3CC3)c12 (configuration not stated),inactive,inactive,inactive,inactive,inactive,inactive,inactive,inactive,inactive,inactive,–,–,–,inactive,inactive,–
N[C@@H](CCC(=O)O)C(=O)O,inactive,inactive,inactive,inactive,inactive,inactive,inactive,–,inactive,inactive,inactive,inactive,inactive,inactive,inactive,inactive
CC(C)c1ccc2ncccc2c1,inactive,inactive,inactive,inactive,inactive,inactive,inactive,inactive,inactive,inactive,inactive,inactive,–,inactive,inactive,inactive
